CYP2C19 inhib: human CYP2C19 inhibition; P33261; CYP2C19 Supersomes, luciferin-H EGE luminescence, 30 min; inhibition, % at 5 µM; 96,000 tested, 21% active; AID 778;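 active = CYP2C19 inhibition above a set limit at 5 µM in the primary screen, cut at about 50% in these data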
Target sequence (P33261 whole entry, looked up): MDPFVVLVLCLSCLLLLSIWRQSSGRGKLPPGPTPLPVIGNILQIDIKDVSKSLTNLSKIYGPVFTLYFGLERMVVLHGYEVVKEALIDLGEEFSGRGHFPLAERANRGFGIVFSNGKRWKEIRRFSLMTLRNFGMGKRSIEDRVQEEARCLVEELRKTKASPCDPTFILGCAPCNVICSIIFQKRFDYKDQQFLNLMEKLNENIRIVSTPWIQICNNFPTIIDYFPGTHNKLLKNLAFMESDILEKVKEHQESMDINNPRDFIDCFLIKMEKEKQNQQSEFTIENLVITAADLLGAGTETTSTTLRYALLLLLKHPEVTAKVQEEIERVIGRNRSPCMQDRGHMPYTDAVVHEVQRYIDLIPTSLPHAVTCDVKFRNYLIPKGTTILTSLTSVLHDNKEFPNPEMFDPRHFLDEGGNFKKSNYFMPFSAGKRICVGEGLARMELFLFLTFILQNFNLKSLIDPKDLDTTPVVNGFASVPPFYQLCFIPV
CYP2C19 activ: increases human CYP2C19 enzyme activity; P33261; AID 1025; activation factor at 5 µM; 96,000 tested, under 10 active; recombinant CYP2C19, luciferin-H EGE luminescence; active compounds read high; 0 = fully inhibited enzyme, 1 = untreated enzyme;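 active = activation factor of at least 2 at 5 µM in the primary screen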
CYP2C9 act: activators of human CYP2C9; P11712; recombinant CYP2C9, luciferin-H conversion, luminescence; active compounds read high; factor 1 = untreated enzyme, 0 = blocked; activation factor at 5 µM; 96,000 tested, 1.4% active;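 active = activation factor of 2 or more for CYP2C9 at a 5 µM dose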
CYP2C9 inh: human CYP2C9 inhibition; AID 777; CYP2C9 Supersomes, luciferin-H conversion, luminescence; 96,000 tested, 20% active; inhibition, % at 5 µM; P11712;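 active = blocking of liver enzyme CYP2C9 beyond about 50% at 5 µM, limit read from the data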
Numbers stand for hits; i = inactive. Shown are actives, neighbours in structure and some others; about 31% of the full set was active somewhere.

SMILES	CYP2C19 inhib	CYP2C19 activ	CYP2C9 act	CYP2C9 inh
O=C(NCCc1ccccc1)c1ccc2nc(-c3ccco3)c(-c3ccco3)nc2c1	94	i	i	98
CC(C)(C)NC(=S)Nc1ccc(Nc2ccccc2)cc1	i	i	i	54.3
Cc1ccc(C(=O)NNC(=O)CSc2nnc3c(n2)[nH]c2ccc(C)cc23)cc1	i	i	i	i
O=C(Cn1c(=O)n(Cc2ccco2)c(=O)c2cc(Cl)ccc21)NCC1CCCO1 (stereo not drawn)	i	i	i	i
CC(=O)NCc1cc(-c2nn(C)c(=O)c3ccccc23)ccc1C	i	i	i	i
C=CCn1c(=O)c2ccccc2n2c(SCc3c(C(=O)OCC)oc4ccccc34)nnc12	58.8	i	i	60.3
Nc1c(C(=O)OCC2CCCO2)c2nc3ccccc3nc2n1-c1ccc2c(c1)OCCO2 (stereo not drawn)	54.0	i	i	58.6
CCn1c(C)cc2c(c1=O)C(c1ccccc1)C(C(=O)OC)=C(N)O2 (stereo not drawn)	i	i	i	i
CCc1c(C)nc(N)nc1OCC(F)(F)C(F)F	i	i	i	i
Cc1cccc(N(Cc2cc3ccccc3[nH]c2=O)C(=O)c2ccco2)c1C	i	i	i	i
COc1ccc(CNC(=S)Nc2cccc(C)c2)cc1	81	i	i	i
CCn1cc(C(=O)NCC2CCCO2)c(=O)c2cc(S(=O)(=O)N3CCCCCC3)ccc21 (stereo not drawn)	i	i	i	56.6
Cc1cc(SCCOc2ccc(Br)cc2)nc(N)n1	i	i	i	53.9
Cc1ccc(-c2nc3ccccn3c2NCc2ccc3c(c2)OCO3)cc1	80.0	i	i	72.3
CCOC(=O)CSC1=C(C#N)C(c2ccccc2OCC)C(C#N)C(=O)N1 (stereo not drawn)	82.6	i	i	77.6
O=C(c1ccc(Cl)cc1)c1oc2ccccc2c1CS(=O)(=O)c1ccccc1	i	i	i	i
Cc1cc2ncn(CC(O)COC3CCCCC3)c2cc1C (stereo not drawn)	64	i	i	86
CCc1cccc(NC(=O)CN2C(=O)NC3(CCCCCCC3)C2=O)c1	i	i	i	i
Clc1ccccc1-c1nc(N/N=C/c2cccnc2)c2ccccc2n1	i	i	i	69.1
NC(=O)CSc1nc2ccccc2n1Cc1ccccc1F	57	i	i	i
O=C(Nc1ccc(N2CCOCC2)cc1)C1CC1	i	i	i	i
Cc1cc(C)n(C(=O)C(C)N2C(=O)c3ccccc3C2=O)n1 (stereo not drawn)	i	i	i	i
CC(=O)c1cc(C)ccc1OC(=O)CCN1C(=O)C2C3c4ccccc4C(c4ccccc43)C2C1=O (stereo not drawn)	i	i	i	i
Cc1noc(C)c1S(=O)(=O)N1CCC(C(=O)NCCC2=CCCCC2)CC1	i	i	i	i
C=C(C)CSc1nc2nc(C)cc(C)n2n1	i	i	i	i
SMILES	CYP2C19 inhib	CYP2C19 activ	CYP2C9 act	CYP2C9 inh
CCN1CCN(C(c2ccc(OC)c(OC)c2)c2nnnn2C(C)(C)C)CC1 (stereo not drawn)	i	i	i	i
Cc1ccc(-c2csc3nc(C)n(N)c(=O)c23)o1	i	i	i	i
CCOc1ccc(Cl)cc1S(=O)(=O)N1CCCC1	53.4	i	2.2	i
CC(C)NC(=O)CSc1nnc(-c2ccc(S(=O)(=O)N3CCCC3)cc2)n1CC1CCCO1 (stereo not drawn)	i	i	i	i
CCCCn1c(N)c(-c2nc3ccccc3s2)c2c([N+](=O)[O-])nn(CC)c(=O)c21	i	i	i	67.9
CC(C)(C)n1nnnc1C(c1cccnc1)N1CCN(c2ccccc2)CC1 (stereo not drawn)	59.4	i	i	i
CCOC(=O)CC(=O)CSc1ccc2nnc(-c3ccc(C)cc3)n2n1	i	i	i	55
CC(=O)c1c(C)nc(-c2ccc(Cl)cc2)nc1N=CN(C)C	i	i	i	51
CCCCNC(=O)CSc1nc2ccccc2c(=O)n1CC1COc2ccccc2O1 (stereo not drawn)	70	i	i	i
CCn1ncc(/C=C/C(=O)Nc2c(C)nn(CC)c2C)c1C	i	i	i	i
O=C(NCc1ccc2c(c1)OCO2)c1ccc(=O)[nH]c1	i	i	i	i
COc1ccccc1NC(=O)CSc1nnc(-c2ccccc2)o1	59	i	i	i
CC(=O)N1CCN(C(=S)c2ccc([N+](=O)[O-])cc2)CC1	51	i	i	i
Cc1ccc(/C(N)=N/OC(=O)COc2ccccc2Cl)cc1	i	i	i	i
Cc1ccc(NC(=O)N(CCCN2CCOCC2)Cc2cccnc2)cc1C	100	i	i	96
CN(C)S(=O)(=O)c1cccc(NC(=S)Nc2ccc(Cl)cc2Cl)c1	71.0	i	i	67.1
COc1ccc2nc(SCC(=O)c3ccco3)[nH]c2c1	i	i	i	i
CC1=C(C(=O)Nc2ccccc2C)C(c2ccc(C)o2)N2C(=O)CSC2=N1 (stereo not drawn)	i	i	i	i
O=C(Nc1ccccc1C(=O)N1CCCC1)C1CCN(c2ncccn2)CC1	i	i	i	i
CC(C)CNC(=O)COC(=O)c1cc(S(=O)(=O)N2CCCCC2)ccc1N1CCOCC1	i	i	i	69
COc1ccccc1N(CC(O)CN1C(=O)NC(C)(C)C1=O)S(=O)(=O)c1ccc(C)cc1 (stereo not drawn)	94.3	i	i	60.4
O=c1oc2cc(Cl)ccc2n1CSc1nc2ccccc2s1	74	i	i	67
CC(C)(C)NC(=O)CN(C(=O)CS(=O)CC(=O)Nc1ccc(F)cc1)c1ccccc1 (stereo not drawn)	i	i	i	71.2
CC(NC(=O)COC(=O)c1cn(-c2ccccc2)nc1-c1cccs1)c1ccccc1 (stereo not drawn)	i	i	i	67
COc1ccc(-c2nc(SCC(=O)NCc3ccco3)c(-c3ccccc3)[nH]2)cc1OC	78	i	i	65
SMILES	CYP2C19 inhib	CYP2C19 activ	CYP2C9 act	CYP2C9 inh
C=CCn1c(O)c(N=NC(=O)c2ccc3c(c2)OCO3)c2ccccc21	i	i	i	i
c1ccc2c(c1)CCN(CCCNc1nc3ccccc3n3cnnc13)C2	i	i	i	i
CCn1c(SCC(=O)c2ccc(CNC(C)=O)o2)nnc1-c1cccs1	i	i	i	i
Cc1ccccc1-n1nc(C)c2cc(C(=O)N3CCN(S(=O)(=O)c4ccc(Cl)cc4)CC3)sc21	i	i	i	66
O=C(NCc1cccnc1)c1cccc(S(=O)(=O)N2CCCCC2)c1	64.9	i	i	i
Cc1nc(=O)c(-c2ccccc2)c(C)n1-c1ccc(O)c(C(=O)O)c1	i	i	i	i
Oc1ccc(N2CCN(C(c3ccncc3)c3nnnn3C3CCCC3)CC2)cc1 (stereo not drawn)	51.7	i	i	i
O=C(CSc1ccc(Cl)cc1)Nc1ccccc1N1CCN(C(=O)c2ccccc2)CC1	i	i	i	i
Cc1ccc(-c2nnn(CC(=O)N(c3ccccc3F)C(C(=O)NCC3CCCO3)c3c[nH]c4ccccc34)n2)cc1 (stereo not drawn)	i	i	i	75
Cc1cc(NC(=O)C2CC(c3ccc(F)cc3)=NO2)n(-c2ccccc2)n1 (stereo not drawn)	68.1	i	i	i

High-throughput results: PubChem, Sanford-Burnham Center for Chemical Genomics
